Dicer inh = human Dicer pre-microRNA cleavage inhibition; Q9UPY3; cat-ELCCA pre-miR-21 Dicer processing, chemiluminescence; hits give high values; z-score at 25 µM; 6% of 47,000 active; AID 1347074; in the data active = z-score above about 3, passing the limit was not always enough;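 also: plate controls were vehicle for no effect and no enzyme for full effect; higher signal means more uncleaved substrate so more Dicer inhibition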
The depositor's hits bear a star. Many of the other results were omitted from the sample, so hits are more common in it than they were.

SMILES	Dicer inh
O=C(O)C(Cc1ccccc1)N1C(=O)C2CCCCC2C1=O (stereo not given)	1.66
Cc1ccc2nc(-c3cc(N)ccc3Cl)oc2c1	4.01*
O=C(NC1CCSC1=O)c1ccc(-c2ccccc2)cc1 (stereo not given)	-1.78
CCc1sc(-c2c(C#N)c(N)nc3c2CCCC3)cc1Br	0.48
S=C(NCc1csc2ccccc12)c1ccccc1	-1.4
Cc1nc2c(ncn2-c2ccccc2)c(=O)n1NC(=O)CN(Cc1ccccc1)Cc1ccccc1	-0.78
CC(C)(C)NC(=O)Oc1noc2cc(Cl)ccc12	0.03
Cc1cccc(-c2nnc(-c3ccccc3)o2)c1	2.6
Oc1ccccc1-c1nc(/C=C/c2ccccc2Cl)no1	12.9
COc1ccc(C2c3c(oc4cc(C)c(C)cc4c3=O)C(=O)N2c2ccc(C)cn2)cc1OC (stereo not given)	0.71
Cc1cc(C)c2nc(Nc3nc(O)cc(=O)[nH]3)nc(C)c2c1	5.25*
Nc1cccc(-c2nc3ccccc3o2)c1	0.17
CC(C)(C)S(=O)(=O)Cc1noc(-c2ccc(F)cc2Cl)n1	-1.61
CC(C)(CC(=O)O)CC(=O)NCc1csc2ccccc12	4.45*
CCCCCCOc1ccc(C2C3=C(CC(C)(C)CC3=O)Nc3[nH]c(=O)[nH]c(=O)c32)cc1OC (stereo not given)	-1.64
S=C(Nc1ccc2[nH]ccc2c1)Nc1ccccc1N1CCOCC1	4.61*
COc1cc2c(cc1OC)C(C)N(C(=S)Nc1cc(OC)c(OC)c(OC)c1)CC2 (stereo not given)	2.34
CCOc1ccc(/C(O)=C2\C(=O)C(=O)N(c3nccs3)C2c2ccc(OC)c(OC)c2)cc1 (stereo not given)	3.6*
O=C(CSc1nnc2ccccn12)Nc1ccc(Cl)cc1	0.1
CNS(=O)(=O)Cc1ccc([N+](=O)[O-])cc1	-1.85
CC(=O)CSc1ccc(C(F)(F)F)cn1	-0.89
CCOC(=O)c1sc(N2C(=O)c3oc4ccccc4c(=O)c3C2c2ccccc2)nc1C (stereo not given)	0.31
CC1=C(C(=O)Nc2ccccc2)C(c2ccccc2)C2=C(N1)c1ccccc1C2=O (stereo not given)	-0.29
COc1ccc(C(=O)Cn2c3ccccc3n3nc(-c4ccco4)nc23)cc1	1.45
CC(=O)c1ccc(SC(C)C)c([N+](=O)[O-])c1	-2.3
SMILES	Dicer inh
CN(C)S(=O)(=O)n1nc(/C=C/c2ccccc2Cl)nc1-c1ccccc1O	8.11*
Cc1ccc(S(=O)(=O)Nc2ncccc2OCc2ccc(Cl)c(Cl)c2)cc1	-0.73
O=C(Nc1nc2c(ccc3ccccc32)s1)c1ccco1	5.7*
c1ccc(NCCNc2ccccc2)cc1	0.57
COc1ccc(NC(=O)/C=C/c2ccc(Cl)cc2)cc1	-0.89
Cc1ccc(CC2CC(=O)N(c3ccc(C(=O)O)cc3)C2=O)cc1 (stereo not given)	2.34
CSc1nc(Sc2ccc(C)cc2)c(C#N)c(Sc2ccc(C)cc2)n1	-0.63
Cc1ccc(C)c(CSc2nc(C3CCCCC3)c(C#N)c(=O)[nH]2)c1	4.26*
Cn1c2c(c(=O)[nH]c1=O)C(c1ccc(Br)cc1)C1=C(N2)c2ccccc2C1=O (stereo not given)	1.25
c1ccc(Nc2nc3c(s2)CCCC3)cc1	4.03*
COc1cc2nc(NC(=O)c3ccco3)sc(=O)c2cc1OC	1.03
O=S(=O)(Nc1ccc(C(F)(F)F)cc1Cl)c1ccc(Br)s1	0.19
O=C1c2ccccc2C(=O)C1c1ccc2ccccc2n1	0.48
CC1=CC(C)(C)N(C(=O)NC2CCCCC2)c2cc(C)ccc21	-0.28
FC(F)(F)c1cccnc1SCc1ccc(Cl)cc1	-1.58
Cc1ccc(S(=O)(=O)N/N=C/c2nccs2)cc1	-1.24
Cc1cc2nc(NC3=NCN(Cc4ccc5c(c4)OCO5)CN3)nc(C)c2cc1C	3.21*
Cn1c2c(c(=O)[nH]c1=O)C(c1ccccc1)C1=C(N2)c2ccccc2C1=O (stereo not given)	3.03*
Cc1nc(-c2cccc(NS(=O)(=O)c3ccc4ccccc4c3)c2)cs1	4.53*
Cc1cccc(OCC(O)Cn2c[n+](C)c3cc(C)c(C)cc32)c1 (stereo not given)	2.01
CN(C)c1ccc(-c2nc3cc(N)ccc3o2)cc1	3.41*
Cc1ccc2c(c1)-c1cc(C)nn1C(c1ccc(O)c(O)c1)N2 (stereo not given)	3.46*
CC1=C(C(=O)OCC(C)C)C(c2ccc(O)cc2)C2=C(CC(c3cccs3)CC2=O)N1 (stereo not given)	1.63
CCc1ccnc(NS(=O)(=O)c2ccc(C)c(Cl)c2)c1	0.91
S=C(Nc1ccc(N2CCOCC2)nc1)Nc1cc(Cl)ccc1Cl	0.43
SMILES	Dicer inh
COC(=O)C1C2C=CC3(CN(Cc4ccccc4)C(=O)C13)O2 (stereo not given)	1.66
COc1cccc2c(OC(C)=O)coc12	2.29
Cc1cc(C)nc(NC(=O)C(C)(C)Oc2ccc(Cl)cc2)n1	1.72
NC(=O)C1CCN(C(=O)CCC(=O)O)CC1	3.5*
CCCCc1c(C)nc2ccccc2c1SCCC(=O)O	3.66*
O=C1C2C(c3ccccc3)OC3(C(=O)c4ccccc4C3=O)C2C(=O)N1c1cccc(F)c1 (stereo not given)	1.08
Fc1ccc2[nH]cc(-c3nnnn3-c3ccc(Br)cc3)c2c1	2.89
CC1CCN(c2ccc([N+](=O)[O-])c(Oc3nc4cc(Cl)ccc4s3)c2)CC1	-1.97
Cc1nc(=O)c(-c2ccccc2)c(C)n1CCc1c[nH]c2ccccc12	-1.14
COCCOC(=O)C1=C(C)NC2=C(C(=O)CC(c3ccc(Cl)cc3)C2)C1c1ccc(C)cc1 (stereo not given)	1.26
Cc1c(C)c(C)c2[nH]c(-c3ccc4c(c3)OCO4)nc2c1C	0.22
O=c1[nH]nc(SCCS(=O)(=O)c2ccc(F)cc2)n1C1CC1	-0.81
O=[N+]([O-])c1cc(C(F)(F)F)ccc1Oc1c(Cl)cccc1Cl	-1.03
COc1ccc(N2CC3CCc4ccccc4C3=N2)cc1 (stereo not given)	-0.95
CC1(C)CC(=O)C2=C(C1)Nc1ccccc1N(C(=O)c1ccccc1)C2c1cccc(F)c1 (stereo not given)	2.23
FC(F)(F)c1ccc2[nH]c(=S)[nH]c2c1	1.79
Cc1[nH]c2[nH]n(-c3ccccc3)c(=O)c2c(=O)c1Cc1ccc(Cl)cc1	-3.58
O=C(OCCSc1ccccn1)c1cccc(Cl)c1	-1.2
Cc1ccc(S(=O)(=O)N2CCCN(S(=O)(=O)c3ccc(C)cc3C)CC2)c(C)c1	-0.03
S=C(N/N=C/c1cccnc1)NC1CC2CC1C1C=CCC21 (stereo not given)	0.65
Fc1ccccc1CN1CCN(C2CCCCC2)CC1	4.12*
O=S(=O)(CCSc1cccs1)c1ccc(F)cc1	13.6
Nc1ccc2oc(-c3ccccc3F)nc2c1	2.31
COc1ccc(OC)c(CN2CCN(Cc3ccc(OC)c(Br)c3)CC2)c1	-0.14
Cn1c(-c2ccccc2)cn2cc(-c3ccccc3)nc12	8.7
O=C(Nc1c(C(=O)c2ccc(F)cc2)oc2ccccc12)c1ccccc1	-0.56
COc1cccc(-c2[nH]nc(SC)c2C#N)c1	-1.61
